# Measured values: the supplement of paper PMC8728848
# The entries come from a sample that favours the strongest signals as a whole.
# How the values were obtained:
# Experiment in all cases: glycan array binding signal (z-score within array); higher = stronger binding
# Conditions in all cases: glycan notation: IUPAC condensed, linker removed
# [1] = molecular target: Gal(b1-4)GlcNAc(b1-3)Gal(b1-4)GlcNAc(b1-3)[Gal(b1-4)GlcNAc(b1-3)Gal(b1-4)GlcNAc(b1-6)]GalNAc
# Procedure, shortened: (§1)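 Columns mapping to the same glycan were averaged after glycan names were converted to IUPAC-condensed notation. The data come from 3228 arrays in the Consortium for Functional Glycomics database, limited to those with an available protein sequence. Binding is reported as a within-array Z-score averaged across arrays of one protein sequence and across linkers.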
# [2] = molecular target: Gal(b1-4)GlcNAc(b1-3)Gal(b1-4)GlcNAc(b1-6)[Gal(b1-3)]GalNAc
# Procedure, shortened: as §1
# Gal3S(b1-3)GlcNAc = molecular target: Gal3S(b1-3)GlcNAc
# Procedure, shortened: as §1
# Gal3S4S(b1-4)GlcNAc = molecular target: Gal3S4S(b1-4)GlcNAc
# Procedure, shortened: as §1
# GalNAc3S(b1-4)GlcNAc3S = molecular target: GalNAc3S(b1-4)GlcNAc3S
# Procedure, shortened: as §1
# [3] = molecular target: GlcNAc(b1-2)[GlcNAc(b1-4)]Man(a1-3)[GlcNAc(b1-4)][GlcNAc(b1-2)[GlcNAc(b1-6)]Man(a1-6)]Man(b1-4)GlcNAc(b1-4)[Fuc(a1-6)]GlcNAc
# Procedure, shortened: as §1
# GlcNAc(b1-3)Fuc = molecular target: GlcNAc(b1-3)Fuc
# Procedure, shortened: as §1
# [4] = molecular target: GlcNAc(b1-3)Gal(b1-4)GlcNAc
# Procedure, shortened: as §1
# GlcNAc(b1-4)GlcNAc = molecular target: GlcNAc(b1-4)GlcNAc
# Procedure, shortened: as §1
# [5] = molecular target: Kdn(a2-3)Gal(b1-4)[Fuc(a1-3)]GlcNAc
# Procedure, shortened: as §1
# [6] = molecular target: Man(a1-2)Man(a1-2)Man(a1-6)[Man(a1-3)]Man
# Procedure, shortened: as §1
# [7] = molecular target: Man(a1-2)Man(a1-3)[Man(a1-2)Man(a1-6)]Man(a1-6)[Man(a1-2)Man(a1-2)Man(a1-3)]Man
# Procedure, shortened: as §1
# MurNAc(b1-4)GlcNAc = molecular target: MurNAc(b1-4)GlcNAc
# Procedure, shortened: as §1
# [8] = molecular target: Neu5Ac(a2-3)Gal(b1-3)GlcNAc(b1-2)Man(a1-3)[Neu5Ac(a2-3)Gal(b1-3)GlcNAc(b1-2)Man(a1-6)]Man(b1-4)GlcNAc(b1-4)GlcNAc
# Procedure, shortened: as §1
# [9] = molecular target: Neu5Ac(a2-3)Gal(b1-3)GlcNAc(b1-3)GalNAc
# Procedure, shortened: as §1
# [10] = molecular target: Neu5Ac(a2-3)Gal(b1-3)GlcNAc(b1-4)Gal(b1-4)Glc
# Procedure, shortened: as §1
# [11] = molecular target: Neu5Ac(a2-3)Gal(b1-3)[Fuc(a1-4)]GlcNAc(b1-3)Gal(b1-3)[Fuc(a1-4)]GlcNAc
# Procedure, shortened: as §1
# [12] = molecular target: Neu5Ac(a2-3)Gal(b1-4)GlcNAc(b1-3)Gal
# Procedure, shortened: as §1
# [13] = molecular target: Neu5Ac(a2-3)Gal(b1-4)GlcNAc(b1-6)[Gal(b1-3)]GalNAc
# Procedure, shortened: as §1
# [14] = molecular target: Neu5Ac(a2-3)Gal(b1-4)[Fuc(a1-3)]GlcNAc(b1-6)[Gal(b1-3)]GalNAc
# Procedure, shortened: as §1
# [15] = molecular target: Neu5Ac(a2-3)[GalNAc(b1-4)]Gal(b1-4)GlcNAc(b1-3)GalNAc
# Procedure, shortened: as §1
# [16] = molecular target: Neu5Ac(a2-6)Gal(b1-4)GlcNAc(b1-2)Man(a1-3)[Neu5Ac(a2-3)Gal(b1-4)GlcNAc(b1-2)Man(a1-6)]Man(b1-4)GlcNAc(b1-4)GlcNAc
# Procedure, shortened: as §1
# [17] = molecular target: Neu5Ac(a2-6)Gal(b1-4)GlcNAc(b1-2)[Neu5Ac(a2-6)Gal(b1-4)GlcNAc(b1-4)]Man(a1-3)[GlcNAc(b1-4)][Neu5Ac(a2-6)Gal(b1-4)GlcNAc(b1-4)Man(a1-6)]Man(b1-4)GlcNAc(b1-4)GlcNAc
# Procedure, shortened: as §1
# [18] = molecular target: Neu5Ac(a2-6)Gal(b1-4)GlcNAc(b1-2)[Neu5Ac(a2-6)Gal(b1-4)GlcNAc(b1-6)]Man(a1-6)[Neu5Ac(a2-6)Gal(b1-4)GlcNAc(b1-2)Man(a1-3)][GlcNAc(b1-4)]Man(b1-4)GlcNAc(b1-4)GlcNAc
# Procedure, shortened: as §1
# [19] = molecular target: Neu5Ac(a2-8)Neu5Ac(a2-3)Gal(b1-4)Glc
# Procedure, shortened: as §1
# [20] = molecular target: Neu5Ac(a2-8)Neu5Ac(a2-8)Neu5Ac(a2-8)Neu5Ac(a2-3)[GalNAc(b1-4)]Gal(b1-4)Glc
# Procedure, shortened: as §1
# [21] = molecular target: Neu5Ac9Ac(a2-3)Gal(b1-4)GlcNAc
# Procedure, shortened: as §1
binder,measurement,setting,value
"DC-Sign (Homo sapiens), Q9NNX6 (protein) MSDSKEPRLQQLGLLEEEQLRGLGFRQTRGYKSLAGCLGHGPLVLQLLSFTLLAGLLVQVSKVPSSISQEQSRQDAIYQNLTQLKAAVGELSEKSKLQEIYQELTQLKAAVGELPEKSKLQEIYQELTRLKAAVGELPEKSKLQEIYQELTWLKAAVGELPEKSKMQEIYQELTRLKAAVGELPEKSKQQEIYQELTRLKAAVGELPEKSKQQEIYQELTRLKAAVGELPEKSKQQEIYQELTQLKAAVERLCHPCPWEWTFFQGNCYFMSNSQRNWHDSITACKEVGAQLVVIKSAEEQNFLQLQSSRSNRFTWMGLSDLNQEGTWQWVDGSPLLPSFKQYWNRGEPNNVGEEDCAEFSGNGWNDDKCNLAKFWICKKSAASCSRDEEQFLSPAPATPNPPPA",glycan array binding signal (z-score),[1],-0.146
same,glycan array binding signal (z-score),[2],-0.097
same,glycan array binding signal (z-score),Gal3S(b1-3)GlcNAc,-0.136
same,glycan array binding signal (z-score),Gal3S4S(b1-4)GlcNAc,-0.195
same,glycan array binding signal (z-score),GalNAc3S(b1-4)GlcNAc3S,-0.101
same,glycan array binding signal (z-score),[3],-0.179
same,glycan array binding signal (z-score),GlcNAc(b1-3)Fuc,-0.17
same,glycan array binding signal (z-score),[4],-0.089
same,glycan array binding signal (z-score),GlcNAc(b1-4)GlcNAc,-0.109
same,glycan array binding signal (z-score),[5],-0.1
same,glycan array binding signal (z-score),[6],4.51
same,glycan array binding signal (z-score),[7],8.32
same,glycan array binding signal (z-score),MurNAc(b1-4)GlcNAc,0.01
same,glycan array binding signal (z-score),[8],-0.202
same,glycan array binding signal (z-score),[9],-0.142
same,glycan array binding signal (z-score),[10],-0.183
same,glycan array binding signal (z-score),[11],1.83
same,glycan array binding signal (z-score),[12],-0.186
same,glycan array binding signal (z-score),[13],-0.171
same,glycan array binding signal (z-score),[14],-0.164
same,glycan array binding signal (z-score),[15],-0.171
same,glycan array binding signal (z-score),[16],-0.097
same,glycan array binding signal (z-score),[17],-0.183
same,glycan array binding signal (z-score),[18],-0.167
same,glycan array binding signal (z-score),[19],-0.177
same,glycan array binding signal (z-score),[20],-0.19
same,glycan array binding signal (z-score),[21],-0.175
